# The panel holds about 83,000 compounds, 20% with a hit somewhere; the sample as a whole holds those more often.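 Single-concentration screen, 48 h exposure, 96-well plates. Endpoint: percent growth. Below 10 = active.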 Unmarked numbers belong to inactive results. Calls of active or inactive are those of the source.
# Assays:
# Assay in all cases: NCI-60 one-dose screen, 48 h (100 = growth as untreated, 0 = no growth, -100 = all killed)
# Details in all cases: 10 µM
# NCI-H23 lung = system: NCI-H23 lung
# NCI-H226 lung = system: NCI-H226 lung
# NCI-H322M lung = system: NCI-H322M lung
# HOP-62 NSCLC = system: HOP-62 NSCLC
# NCI-H460 lung = system: NCI-H460 lung
# NCI-H522 lung = system: NCI-H522 lung
# A549/ATCC NSCLC = system: A549/ATCC NSCLC
# 786-0 renal = system: 786-0 renal
# COLO 205 colon = system: COLO 205 colon
# DU-145 prostate = system: DU-145 prostate
# K-562 leukemia = system: K-562 leukemia
# MALME-3M melanoma = system: MALME-3M melanoma
# MDA-MB-231 breast = system: MDA-MB-231 breast
# RXF 393 renal = system: RXF 393 renal
# SF-268 CNS = system: SF-268 CNS
# SF-295 CNS = system: SF-295 CNS
# SF-539 CNS = system: SF-539 CNS
# UACC-257 melanoma = system: UACC-257 melanoma
# M14 melanoma = system: M14 melanoma
# HCT-15 colon = system: HCT-15 colon
Compound,growth (NCI-H23 lung),growth (NCI-H226 lung),growth (NCI-H322M lung),growth (HOP-62 NSCLC),growth (NCI-H460 lung),growth (NCI-H522 lung),growth (A549/ATCC NSCLC),growth (786-0 renal),growth (COLO 205 colon),growth (DU-145 prostate),growth (K-562 leukemia),growth (MALME-3M melanoma),growth (MDA-MB-231 breast),growth (RXF 393 renal),growth (SF-268 CNS),growth (SF-295 CNS),growth (SF-539 CNS),growth (UACC-257 melanoma),growth (M14 melanoma),growth (HCT-15 colon)
N#Cc1ncc(-c2cc(F)c(F)c(F)c2)c(NC2CCCCCC2)n1,92.9%,94.6%,105%,100%,95.7%,94.8%,95.8%,101%,88.5%,108%,92%,131%,91.7%,84.7%,82.3%,89.3%,97.5%,93.6%,101%,85.2%
Fc1ccc2nc(-c3nc(-c4ccccc4)n4ccccc34)[nH]c2c1,57%,-11.9% (active),-9.9% (active),-76.2% (active),-57% (active),-41.2% (active),-22.6% (active),0.317% (active),16.1%,-6.4% (active),8.58% (active),-57.7% (active),-3.47% (active),-25.7% (active),-38.6% (active),-28% (active),27.3%,-17.4% (active),27.7%,20.4%
CCCCCCc1cc(N=Nc2ccc(S(=O)(=O)Nc3cc(C)nc(C)n3)cc2)c(O)cc1O,102%,98%,93.5%,107%,110%,90.1%,106%,102%,103%,114%,93.8%,93.1%,111%,118%,110%,98.7%,97.1%,102%,94.2%,103%
CN(C)CCN1C(=O)c2cccc3c(-c4ccc5ncn(C6CCCCC6)c5c4)ccc(c23)C1=O,30.5%,25.1%,25.3%,23.4%,1.4% (active),4.65% (active),3.34% (active),19.1%,8.59% (active),27%,6.76% (active),30.8%,33.6%,26.3%,35.8%,23.1%,31.9%,23.1%,30.2%,12.5%
O=[N+]([O-])c1cccc(-c2ncc(-c3ccc(Cl)cc3Cl)[nH]2)c1,104%,80%,131%,45.8%,84.1%,-14% (active),94.4%,66.8%,89.4%,40%,-23.6% (active),125%,67.7%,95%,54.4%,93.7%,101%,109%,5.51% (active),-89.7% (active)
O=C(Nc1nc(-c2ccccc2Cl)cs1)c1cc(-c2ccc(Cl)cc2)nc2ccc(Cl)cc12,28.8%,72.7%,90.8%,28.5%,96.3%,57.8%,92.7%,23.5%,94.3%,32%,14.8%,41.5%,22%,88.8%,28.3%,89.4%,-5.27% (active),66.8%,-2.68% (active),8.89% (active)
Cc1cccc2c(NCCN(C)C)c3cccc(C(=O)NCCN(C)C)c3nc12,6.76% (active),22.4%,-5.21% (active),4.88% (active),-13.2% (active),-43.7% (active),16.2%,14.5%,0.559% (active),-20.1% (active),-24.5% (active),7.06% (active),5.41% (active),8.33% (active),11.3%,7.5% (active),11.6%,-20.6% (active),11.7%,-46.5% (active)
O=[N+]([O-])c1ccc(N/N=C/c2cccc3ccccc23)nc1,102%,121%,105%,110%,117%,84.8%,92.4%,99.2%,102%,124%,85.4%,168%,101%,112%,121%,126%,102%,102%,104%,91.1%
CN(C)N=Nc1nn(C(=O)Nc2ccc(Cc3ccccc3)cc2)c2ccccc12,61%,69.2%,81.3%,70.6%,11.4%,42.3%,31.5%,49.9%,-53.4% (active),60.8%,18.4%,53.8%,58.2%,94.8%,63.5%,9.64% (active),4.93% (active),29.3%,20.4%,36.2%
N=C(N)c1ccc(-c2ccc(-c3ccccc3)o2)nc1,101%,90.4%,91.7%,91.8%,90.3%,93.8%,77.8%,90.7%,-13% (active),103%,30.2%,91.9%,50.2%,106%,91.2%,81%,92%,94.6%,97.9%,81.1%
O=C(Nc1ccc(Cl)cc1)N1NC(c2ccc(Cl)cc2)C=C1c1ccccc1 (stereo not given),104%,109%,90.8%,93.4%,105%,98.4%,89.9%,92.1%,99.3%,102%,103%,100%,106%,102%,103%,105%,112%,99.7%,102%,103%
Cc1cc(C)c(NC(=O)c2sc3nc4c(cc3c2N)C(=O)CCC4)c(C)c1,33%,77.1%,56.3%,36.9%,6.43% (active),-14.7% (active),23%,30.4%,-6.14% (active),10%,19.8%,42.1%,35.7%,-6.66% (active),38.6%,-11.3% (active),-6.5% (active),48.7%,16.4%,31.8%
O=C1/C(=C\c2ccc(Cl)cc2)CN(C(=S)Nc2ccccc2)C/C1=C\c1ccc(Cl)cc1,-52.8% (active),-70.1% (active),-20.7% (active),-55.4% (active),-70.8% (active),-88.2% (active),-21.4% (active),-86% (active),-86.1% (active),-73.2% (active),2.61% (active),-39.9% (active),-17.3% (active),-88.6% (active),-72.4% (active),-53.3% (active),-94.4% (active),-55.4% (active),-65.3% (active),-34.7% (active)
Cc1ccc(C(=O)N2C/C(=C/c3ccccc3)C(=O)/C(=C/c3ccccc3)C2)cc1,78.6%,71.2%,80.5%,76.9%,90%,69%,84%,53.6%,76.7%,58.3%,5.67% (active),60.3%,53.4%,31.3%,66.4%,56.1%,87.2%,80.1%,18.2%,24.5%
CC(=O)c1nc2ccccc2n1CCNC(N)=O,82.1%,100%,95%,70.3%,55.2%,61.8%,62.3%,95.1%,69.7%,93.2%,44.1%,55.8%,77.2%,90.9%,71.9%,127%,79.7%,94.8%,73.8%,103%

# Source: PubChem BioAssay (NCI)
